TSHR ag: TSH receptor (human) agonism; P16473; HEK293-CNG-TSHR cells (CNG channel as cAMP sensor), membrane potential dye, cAMP; Potency, µM (top dose mostly 57.1 µM), inactives show top-dose activation, most hits filed as activators; 73,000 compounds, 0.48% hits; AID 926; active = well fitted activation curve with a large enough effect in the main read-out, with a control signal flat, not every such curve was filed as active; inconclusive = small, poorly fitted or top-dose-only effect, or a change in a side signal; inactive = no such curve, though single readings can be large or run the other way; % of control where 0% means no effect;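 note: the control signal comes from parental cells without the receptor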
Target sequence (P16473 whole entry, looked up): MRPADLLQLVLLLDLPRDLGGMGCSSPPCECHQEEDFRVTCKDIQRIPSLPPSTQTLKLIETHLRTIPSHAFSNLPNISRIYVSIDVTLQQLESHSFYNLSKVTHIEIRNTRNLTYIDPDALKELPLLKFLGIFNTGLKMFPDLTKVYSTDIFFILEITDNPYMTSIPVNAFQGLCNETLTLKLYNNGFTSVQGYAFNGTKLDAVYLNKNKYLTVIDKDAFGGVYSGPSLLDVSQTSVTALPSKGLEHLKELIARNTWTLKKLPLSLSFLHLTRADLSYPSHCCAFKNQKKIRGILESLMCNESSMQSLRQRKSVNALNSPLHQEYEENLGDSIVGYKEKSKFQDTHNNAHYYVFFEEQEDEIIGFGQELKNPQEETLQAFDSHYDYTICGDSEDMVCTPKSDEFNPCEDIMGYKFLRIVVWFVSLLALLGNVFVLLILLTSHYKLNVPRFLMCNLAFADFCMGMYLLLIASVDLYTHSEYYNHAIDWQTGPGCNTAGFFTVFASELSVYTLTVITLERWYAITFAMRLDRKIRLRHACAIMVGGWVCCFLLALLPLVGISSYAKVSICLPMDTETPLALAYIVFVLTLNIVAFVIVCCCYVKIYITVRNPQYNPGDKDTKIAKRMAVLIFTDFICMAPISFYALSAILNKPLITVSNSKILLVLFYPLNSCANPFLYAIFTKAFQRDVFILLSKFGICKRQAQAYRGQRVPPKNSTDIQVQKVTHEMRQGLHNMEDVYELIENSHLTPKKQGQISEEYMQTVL
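cAMP rise detected as CNG-channel membrane depolarization by fluorescent dye (emission 590 nm), 30 min after compound, following 60 min dye loading containing 100 uM RO 20-1724 at room temperature. Cells: TSHR/CNG HEK 293, with parental CNG HEK 293 as control.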
Casp1 inh: allosteric or competitive inhibitors of human caspase-1; P29466; Caspase-1 enzyme, Ac-WEHD-AFC fluorogenic rate; Potency, µM (series often up to 57.5 µM), inactives show at the highest dose activity change, negative = inhibition, hits mostly inhibitors; 75,000 compounds, 0.03% hits;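 note: plate controls were vehicle for no effect and no substrate for full effect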
ALOX15 inhib: inhibitors of human 15-lipoxygenase (ALOX15); 74,000 compounds, 1.4% hits; purified 15hLO-1, xylenol orange hydroperoxide absorbance; P16050; AID 887; Potency, µM (series often up to 57.1 µM), without a hit: at the highest dose activity change, negative = inhibition, most hits filed as inhibitors; note: % is set by controls: 0 for no effect and ±100 for the full control effect; nearly all actives have a fitted effect of over 55% in size
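40 nM 15hLO-1 + cpd, 15 min RT; start w/ 50 uM AA (final), 6 min RT; stop/detect w/ 200 uM XO + 300 uM Fe(II) in 50 mM H2SO4, 30 min; A573/A405. Buffer 25 mM Hepes pH 7.5, 0.01% Triton X-100. No-enzyme wells as negative control.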
ERK AVP block: blocks ERK signaling stimulated by vasopressin. HEK293-V1b, vasopressin-stimulated pERK AlphaScreen. Potency, µM (top dose mostly 57.5 µM), for the others: top-dose activity, negative = inhibition, usual class: inhibitors. AID 995. 72,000 compounds, 0.99% hits; note: % is set by controls: 0 for no effect and ±100 for the full control effect; nearly all actives have a fitted effect of over 55% in size
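V1b-HEK293 cells; cpd 30 min 37C; 25 nM vasopressin 5 min; lyse 10 min; AlphaScreen beads 5 hr RT. Normalized to DMSO basal and 25 nM vasopressin; AC50 by Hill fit.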
HEK293 cAMP ctrl: counter-screen for TSHR agonists: cAMP increase in parental HEK293 | parental HEK293 CNG cAMP sensor, membrane potential fluorescence | Potency, µM (doses to about 57.1 µM), inactives show at the top dose activation, usual class: activators | 73,000 compounds, 2.5% hits | AID 938; note: % of control where 0% means no effect; nearly all actives have a fitted effect of over 55% in size
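Parental HEK 293 cells stably expressing a modified CNG channel (no TSHR) report cAMP rise as membrane depolarization. Membrane potential dye with 100 uM RO 20-1724 was loaded for 60 min at room temperature, then compound added for 30 min; fluorescence read at 590 nm.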
Caspase-7 inhib: allosteric or competitive inhibitors of human caspase-7; recombinant caspase-7, Ac-DEVD-AFC fluorescence rate; Potency, µM (titrated, usually from 57.5 µM), inactives show at the top dose activity change, negative = inhibition, actives largely listed as inhibitors; 75,000 compounds, 0.02% hits; active = well fitted inhibition curve with a large enough effect in the main read-out, with a control signal flat, not every such curve was filed as active; inconclusive = small, poorly fitted or top-dose-only effect, or a change in a side signal; note: % of control where 0% means no effect
* hit, by the source's call; ? = inconclusive; / = no result given; [ ] = another dose, or the depositor's remark. Shown are actives, neighbours in structure and some others; about 4.8% of the full set was active somewhere. Unless noted, calls come from the whole dose curve; as a rule, active = well fitted curve in the direction sought with a large enough effect; inconclusive = small, poorly fitted or top-dose-only effect, or another doubt; inactive = no such curve, though single readings can be large; an effect the other way counts as inactive or inconclusive. Potency is the fitted concentration of half-maximal effect.

SMILES	TSHR ag	Casp1 inh	ALOX15 inhib	ERK AVP block	HEK293 cAMP ctrl	Caspase-7 inhib
COc1ccccc1CNc1ccnc(-c2ccccc2OC)n1	?	-1%	13µM*	-21%	?	-1%
COc1cccc(CNc2ccc(N3CCCCC3)cc2)c1OC	-5%	-5%	2µM*	20µM*	9%	-3%
COc1ccc(S(=O)(=O)N2CCN(c3ccccn3)CC2)cc1OC	4%	2%	-14%	-15%	8%	-1%
O=C(O)Cn1c(=O)oc2cc(S(=O)(=O)NC3CCCCC3)ccc21	3%	-3%	-6%	/	9%	0%
CC(=O)c1ccc(N2C(=O)C3C(C2=O)C(C(=O)c2ccc(Cl)cc2)N2CCCC32)cc1 (stereo not given)	10%	-14%	-26%	-23%	7%	-20%
CN1CCc2c(sc3c2C(=O)NC(c2cccs2)N3)C1 (stereo not given)	-1%	/	3.2µM*	-22%	1%	?
Cc1ccc(Cn2nnc3c(=O)n(Cc4cccc(C)c4)cnc32)cc1	?	-3%	?	-1%	?	-3%
Cc1onc(-c2ccccc2Cl)c1C(=O)Nc1cccc2nsnc12	?	/	-13%	8%	32µM*	-26%
COc1ccc(OC)c(N/C(=N\c2nc(C)cc(C)n2)NC(=O)c2ccco2)c1	?	0%	4%	-11%	25µM*	0%
Cc1ccc(NC(=O)Cn2cccc2)cc1C	?	-2%	9%	-20%	?	0%
CCOc1cccc(-c2nnc3sc(COc4ccc(Cl)cc4)nn23)c1	?	-2%	1%	-4%	16µM*	-2%
CCCCC(=O)N(c1ccc(OCC)cc1)C1C=CS(=O)(=O)C1 (stereo not given)	-1%[11.4 µM]	2%	32%	15%	2%	1%
O=C(Nc1ccccc1)C1=C(O)CC(c2ccoc2)CC1=Nc1ccccc1 (stereo not given)	2%[11.4 µM]	-2%	4µM*	-3%	3%[11.4 µM]	-2%
CCCCc1cc2c(c(NC(=O)CC)n1)c(=O)oc1ccccc12	18%	-2%	-12%	12%	14%	-1%
Cc1cnc(NC(=O)c2ccc(-c3nc4ccccc4s3)o2)s1	14%	/	?	20µM*	12%	?
O=C(c1ccncc1)N1CCC[C@@]2(CCN(Cc3ccncc3)C2)C1	0%	-4%	1%	13%	7%	0%
O=C(O)Cn1nc(-c2ccccc2)c2ccccc21	9%	-2%	-7%	/	11%	0%
O=C(NCC1CCCO1)c1cc(-c2ccco2)nc2ccccc12 (stereo not given)	18%	-14%	-26%	4%	21%	-26%
CCOc1ccc2[nH]c(=O)c(CN(Cc3ccc(C)cc3)C(=O)N3CCCC3)cc2c1	?	-2%	-12%	15%	32µM*	3%
NC1(C(=O)O)CCC1	-2%	2%	-28%[25.6 µM]	-2%	4%	0%
Cc1cc(N2CCN(c3ccccc3)CC2)n2nnnc2n1	-5%	0%	2%	9%	2%	-1%
COc1ccc(-c2cnnn2-c2ccc(NC(=O)c3ccco3)cc2)cc1OC	?	0%	0%	16µM*	?	0%
FC(F)(F)c1ccccc1-c1cc(NCc2cccs2)ncn1	?	-4%	-8%	-11%	?	-5%
COc1ccccc1CN1CC[C@@]2(CCCN(C(=O)c3cccc(F)c3)C2)C1	11%	-4%	1%	-5%	20%	0%
CCOC(=O)c1ccc(Oc2nc(NC)nc(SC)n2)cc1	3%	-1%	-2%	-4%	2%	-1%
SMILES	TSHR ag	Casp1 inh	ALOX15 inhib	ERK AVP block	HEK293 cAMP ctrl	Caspase-7 inhib
CCCCS/C(=C(/C#N)C(N)=O)c1cc2c([nH]1)CCCC2	?	-2%	?	?	5µM*	-1%
COc1ccc(NC(=O)Nc2cccs2)cc1OC	0%	-6%	20µM*	?	-3%	-9%
COCC(=O)N1CCC[C@@]2(CCN(C(c3ccccc3)c3ccccc3)C2)C1	?	-5%	-1%	9%	?	-2%
CC(C)Sc1nc2c(c(=O)n(C)c(=O)n2C)n1Cc1ccc(Cl)cc1	?	-1%	-18%	?	7.9µM*	0%
CCOC(=O)C1CCCN(Cc2ccc(O)c(OC)c2)C1 (stereo not given)	-1%[11.4 µM]	-2%	-3%[11.4 µM]	-3%	-1%[11.4 µM]	-1%
CC(C)CC(c1nnnn1C(C)(C)C)N1CCN(C2CCCC2)CC1 (stereo not given)	?	-1%	0%	0%	13µM*	0%
COc1cc(C2N(c3ccccc3)CCN2c2ccccc2)ccc1OC(C)=O	3.2µM*	-4%	10%	-17%	7%	-3%
Cc1cc(=O)oc2cc(O)cc(O)c12	?	/	-22%	-13%	12%	?
O=c1c2cc(N3CCOCC3)ccc2[nH]c(=S)n1CCN1CCCC1	-7%	/	-19%	2%	-4%	?
CCOC(=O)Cn1c(CN2CC(C)OC(C)C2)nc2c1c(=O)n(C)c(=O)n2C (stereo not given)	4µM*	3%	7.9µM*	/	26%	-2%
CC1=C(C(=O)OCC2CCCO2)C(c2ccccc2OC(C)C)C2=C(CC(c3ccco3)CC2=O)N1 (stereo not given)	-7%	/	32µM*	4%	3%	?
COc1cccc(NC(=O)Nc2cccs2)c1	-7%	-7%	20µM*	14%	0%	-15%
COc1ccc(-c2cn3c(C)c(C(=O)Nc4cccc(C)n4)sc3n2)cc1	18%	-7%	?	-13%	18%	-1%
O=C(OCC#CCSc1nnc(-c2ccc(Br)cc2)o1)c1ccco1	16%	-3%	3.2µM*	11%	22%	-4%
COCCNc1ncnc2ccc(-c3ccccc3OC)cc12	?	-2%	13%	-18%	?	-4%
O=S(=O)(c1ccc2nc(-c3ccco3)c(-c3ccco3)nc2c1)N1CCOCC1	3%	/	2.5µM*	?	-5%	?
COc1ccc(C)cc1NC(=O)c1cc2ccccc2o1	?	-4%	5%	0%	20µM*	-2%
Nc1nnc(N2CCc3ccccc32)s1	6%	2%	11%	16µM*	-9%	-1%
Cc1c(C)n(C)c2ccc(C(=O)NCc3cccs3)cc12	17%	1%	10µM*	13µM*	23%	1%
Cc1csc(NC(=O)CSc2nnc(Cc3cccn3C)n2CCc2ccccc2)n1	?	-1%	13µM*	/	?	-5%
